Compound activity as filed in PubChem BioAssay.
MK inhibit: blocks S. pneumoniae mevalonate kinase | purified MK, PK/LDH-coupled NADH absorbance 340 nm | inhibition, % at 10 µM | 0.48% of 65,000 active;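 active = ranked among the strongest by inhibition in the single 10 µM screen, a fixed top-ranked set picked for dose follow-up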
Autofluor 339: intrinsic fluorescence of library compounds, ex339/em460 – biochemical, MLSMR library, data from DPM-DC assay, artefact control, profiling panel. AID 709. compound autofluorescence, ex339/em460 nm, NADH buffer; active compounds read high; 1 = no-compound wells, NADH background. fluorescence fold increase at 10 µM. 5.5% of 65,000 active;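 active = at 10 µM, mean starting fluorescence two-fold or more over control wells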;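 also: signal is the first read of a kinetic run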
Abs 340nm: compounds absorbing at 340 nm | fold change at 10 µM | AID 708 | 65,000 tested, under 10 active | compound absorbance at 340 nm, fold over control;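 active = at 10 µM dose, initial 340 nm absorbance at least 2 fold that of control wells; inactive = change under 2 fold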;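 also: initial absorbance extrapolated from kinetic A340 decline of NADH oxidation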
Spn DPM-DC inh: blocks S. pneumoniae diphosphomevalonate decarboxylase. calls only at 10 µM. 0.49% of 65,000 active. purified DPM-DC, PK/LDH coupled NADH fluorescence;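 active = the 320 compounds with the highest percent inhibition in the single-dose primary screen, excluding strongly autofluorescent ones, cut at about 32% in these data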;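 also: kinetic rate of NADH fluorescence loss reporting ADP formed by the decarboxylase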
NADH coupling: blocks coupling enzymes of NAD/NADH assays | coupled PK/LDH NADH assays, four targets | IC50, µM (top dose mostly 10 µM), for the others: top-dose inhibition | 0.02% of 65,000 active;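 active = single-dose screening hits from any of four coupled enzyme assays that gave an IC50 when retested across doses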;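 also: the DPM-DC format reads NADH fluorescence rather than 340 nm absorbance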
Spn PMK inh: blocks S. pneumoniae phosphomevalonate kinase. AID 539. purified PMK, PK/LDH-coupled NADH absorbance 340 nm. 0.49% of 65,000 active. inhibition, % at 10 µM;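 active = top-ranked compounds by inhibition in the single 10 µM screen, taking a fixed number of the strongest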;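 also: 0% = full reaction with DMSO carrier and 100% = background rate without enzyme reaction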
* hit, by the source's call; i = inactive; . = no result shown; + = active, no number. In the library only some 6.5% were active in any assay of this set; here they are far more common.

SMILES	MK inhibit	Autofluor 339	Abs 340nm	Spn DPM-DC inh	NADH coupling	Spn PMK inh
CCc1cc2c(C)cc(=O)oc2cc1OC(=O)C1CCCN1C(=O)OC(C)(C)C (stereo not given)	10	4.9*	1	.	11%	11
CCC(C)c1ccc(O)c(NC(=O)c2ncn[nH]2)c1 (stereo not given)	13	1.1	1.1	i	13%	15
Cc1ccc(-c2nnc(-c3ccc(Br)cc3)o2)o1	6	3.4*	1	.	2%	6
COC(=O)C1=C(N)Oc2cc(C)n(CCN3CCOCC3)c(=O)c2C1c1cccnc1 (stereo not given)	12	1.1	0.96	i	4%	0
COc1ccc(NC(=O)c2ccco2)cc1NC(=O)c1ccc(Br)o1	9	1.1	1.1	i	11%	9
COCCn1c(C)cc(C(=O)COc2nc3ccccc3nc2C)c1C	9	1.1	1.1	+	18%	13
Cc1cccc(NC(=O)c2sc3nc(-c4ccccc4)cn3c2C)n1	0	1.2	1	i	2%	5
CCOc1ccc(Nc2oc(-c3cccs3)nc2C#N)cc1	3	3*	1.1	.	2%	0
Cc1nc2ccccc2c2oc(C(=O)Nc3ccc4c(c3)OCCO4)cc12	14	2.1*	1	.	11%	7
CC(C)c1ccc(NC(=O)C2CC(=O)N=C(N)S2)cc1 (stereo not given)	0	1.1	1	i	2%	6
COc1ccc(CCn2c(N)c(C#N)c3nc4ccccc4nc32)cc1OC	8	1.6	1	i	6%	0
COCCCn1c2nc3ccccc3nc2c2c(=O)n(Cc3ccccc3Cl)cnc21	8	2.9*	1.1	i	5%	0
Cc1cccn2c(=O)c3cc(C#N)c(=NC(=O)c4ccncc4)n(CCCOC(C)C)c3nc12	0	3.6*	1.1	.	3%	6
